ALOX12 inhib = 12-hLO (ALOX12) enzyme inhibition. purified 12-hLO, xylenol orange hydroperoxide absorbance. AID 1452. Potency, µM (titrated, usually from 57.1 µM), for the others: top-dose activity change, negative = inhibition, usual class: inhibitors. 150,000 compounds, 0.12% hits. P18054; also: potency is read from the fitted curve at half-maximal effect; % is scaled to controls: 0 for no effect and ±100 for the full control effect; nearly all actives have a fitted effect of over 55% in size
Target sequence (P18054 whole entry, looked up): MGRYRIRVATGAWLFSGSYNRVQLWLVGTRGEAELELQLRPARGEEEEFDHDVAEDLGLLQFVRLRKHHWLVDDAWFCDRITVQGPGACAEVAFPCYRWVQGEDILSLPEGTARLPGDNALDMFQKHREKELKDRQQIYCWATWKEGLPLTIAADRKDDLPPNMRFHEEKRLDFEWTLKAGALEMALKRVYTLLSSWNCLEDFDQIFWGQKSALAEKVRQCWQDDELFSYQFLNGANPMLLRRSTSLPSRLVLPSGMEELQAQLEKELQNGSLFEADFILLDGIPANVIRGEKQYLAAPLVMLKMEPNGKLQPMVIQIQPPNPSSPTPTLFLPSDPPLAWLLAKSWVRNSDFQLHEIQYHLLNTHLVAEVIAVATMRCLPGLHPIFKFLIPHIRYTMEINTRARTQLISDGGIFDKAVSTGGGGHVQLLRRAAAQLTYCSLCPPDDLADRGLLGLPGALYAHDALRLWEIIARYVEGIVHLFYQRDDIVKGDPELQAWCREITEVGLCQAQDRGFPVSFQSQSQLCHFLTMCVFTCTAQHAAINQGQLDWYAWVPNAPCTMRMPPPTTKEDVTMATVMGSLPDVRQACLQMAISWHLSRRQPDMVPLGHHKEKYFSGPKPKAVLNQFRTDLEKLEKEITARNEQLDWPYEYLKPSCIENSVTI
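Hydroperoxide output read as Fe(III)-xylenol orange absorbance, 573-to-405 nm ratio, after 30 min reaction with 40 uM arachidonic acid. Enzyme: 150 nM purified human 12hLO, 15 min compound preincubation; 25 mM Hepes pH 7.0, room temperature.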
HTT aggregate = reduces HttQ103-GFP aggregates in PC12 cells; Potency, µM (titrated, usually from 46.1 µM), inactives show at the top dose activity change, negative = inhibition, hits mostly inhibitors; PC12 HttQ103-GFP aggregates, Acumen cytometry, 40 h; 220,000 compounds, 1.1% hits; also: potency is read from the fitted curve at half-maximal effect; % is scaled to controls: 0 for no effect and ±100 for the full control effect; nearly all actives have a fitted effect of over 60% in size
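Ecdysone-promoter PC12 model expressing HTT exon 1 Q103 fused to GFP, induced by tebufenozide at 100 nM final. Compounds titrated; aggregates sized 1–25 µm scored on a 488 nm laser cytometer.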
NPSR antag = blocks cAMP signaling of the human neuropeptide S receptor. Q6W5P4. CHO-NPSR cells, cAMP TR-FRET, antagonist mode. Potency, µM (top dose mostly 38.3 µM), without a hit: at the top dose activity change, negative = inhibition, hits mostly inhibitors. 220,000 compounds, 1% hits. AID 1461; also: potency is read from the fitted curve at half-maximal effect; % is scaled to controls: 0 for no effect and ±100 for the full control effect; nearly all actives have a fitted effect of over 50% in size
IMPase cell inh = IMPase inhibition in cells; CHO-M1 cells, IP1 accumulation, HTRF TR-FRET ratio; inhibition (IP1 accumulation), % at 46.1 µM; 120,000 tested, under 10 active; active = well fitted curve in the direction sought with a large enough effect in the signal ratio, not every such curve was filed as active; inconclusive = small, poorly fitted or top-dose-only effect, or a change in a side signal; inactive = no such curve, though single readings can be large or run the other way; the % refers to the signal ratio;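 also: cells stimulated with carbachol in lithium chloride buffer; plate controls were DMSO basal wells for no effect and reference inhibitor wells for full effect; higher means more IMPase inhibition seen as more IP1 and lower FRET ratio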
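The IP-One HTRF competitive assay in carbachol-stimulated CHO-M1 cells quantifies cellular IP1. Compounds spanned up to 46 uM final, and activity is expressed as AC50 from concentration-response fits of the ratio and donor data.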
HTT cytoprotect = Huntington cell model cytoprotection by ATP luminescence. 230,000 compounds, 0.14% hits. PC12 HTT-Q103 induced, cytoprotection, ATP luminescence, 40 h. Potency, µM (top dose mostly 56.4 µM), for the others: cytoprotection (ATP increase), hits mostly activators. AID 1471; also: potency is read from the fitted curve at half-maximal effect; % of control where 0% means no effect; nearly all actives have a fitted effect of over 45% in size
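Stable PC12 Q103-GFP cells in serum-supplemented, phenol red-free DMEM; induction by tebufenozide at 100 nM final; compound dose series; cell viability quantified luminescently from ATP.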
PNC assembly inh = inhibitors of perinucleolar compartment assembly; 140,000 compounds, 3.1% hits; AID 2417; PC3M PTB-GFP, PNC prevalence imaging, 16 h; active compounds read low; activity change (PNC), negative = inhibition, % at 10 µM;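 active = readout at or below -70, meaning at least 70% loss of cells showing the perinucleolar compartment, a nuclear body marking cancer cells; inconclusive = readout between -30 and a set limit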;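 also: plate controls were DMSO wells for no effect and camptothecin positive control wells for full effect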
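PC3M cells stably expressing PTB-GFP, 750–1000 cells/well, treated 16 h at 37 °C with compound (23 nl of library stock), in duplicate. After paraformaldehyde fixation and Hoechst stain, imaged at 20x; PNC prevalence scored by image analysis.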
Active calls of the source: *; [ ] = another dose, or the depositor's remark. In the library only some 3.3% were active in any assay of this set; here they are far more common. Unless noted, calls follow the shape of the dose curve; as a rule, active = well fitted curve in the direction sought with a large enough effect; inconclusive = small, poorly fitted or top-dose-only effect, or another doubt; inactive = no such curve, though single readings can be large; an effect the other way counts as inactive or inconclusive.

Screening Cc1cccc2[nH]c3c(N4CCN(C(=O)c5ccco5)CC4)ncnc3c12 returned ALOX12 inhib -6%, HTT aggregate -30%, NPSR antag -13%[46.1 µM], IMPase cell inh 8, HTT cytoprotect -42% and PNC assembly inh -6.
CCNc1nc(NCC)n2c(SCc3ccc(F)cc3)nnc2n1 was read as ALOX12 inhib -1%, HTT aggregate 2.5µM*, NPSR antag -7%[46.1 µM], IMPase cell inh 1, HTT cytoprotect 13%[10 µM] and PNC assembly inh 43.
COc1ccc(Cc2nnc(NC(=O)Cc3cccs3)s2)cc1OC was read as ALOX12 inhib -11%, HTT aggregate 3%, NPSR antag -12%[46.1 µM], IMPase cell inh -10, HTT cytoprotect -8%[10 µM] and PNC assembly inh -100*.
Nc1ncnc2nc(Cl)[nH]c12 was read as ALOX12 inhib 11%.
`CCC(=O)OCC(=O)Nc1cc([N+](=O)[O-])ccc1Cl` gave HTT aggregate -1%, NPSR antag 3% and HTT cytoprotect -14%.
COc1ccc(Cl)cc1NC(=O)CN1C(=O)CCS(=O)(=O)c2ccccc21 was read as ALOX12 inhib -1%, HTT aggregate 1%, NPSR antag -3%[46.1 µM], IMPase cell inh -9, HTT cytoprotect 2%[10 µM] and PNC assembly inh -100*.
For O=c1c2ccccc2oc2nc(-c3ccco3)n(-c3ccccc3)c(=O)c12 the results were ALOX12 inhib -3%, HTT aggregate inconclusive, NPSR antag 0%, IMPase cell inh -14, HTT cytoprotect 4%[10 µM] and PNC assembly inh 2.
`CC(=O)Nc1sc(N/N=C\c2ccc(O)cc2)nc1-c1cccs1` gave HTT aggregate 44%[9.22 µM], NPSR antag -11% and HTT cytoprotect 8%[10 µM].
Screening O=C(Nc1ccc(N2CCOCC2)c(F)c1)c1ccncc1 returned ALOX12 inhib 2%, HTT aggregate 2.2µM*, NPSR antag -12%[46.1 µM], IMPase cell inh 4, HTT cytoprotect -22% and PNC assembly inh -1.
For Cc1ccc(-c2nc3ccc([N+](=O)[O-])cc3[nH]2)cc1 the results were HTT aggregate 10µM*, NPSR antag -22% and HTT cytoprotect -13%[10 µM].
Cc1ccc(-c2c[n+](CC(=O)N3c4ccccc4Sc4ccccc43)c3n2CCC3)cc1 was read as ALOX12 inhib 2%, HTT aggregate inconclusive, NPSR antag -8%, IMPase cell inh 13, HTT cytoprotect 43%[10 µM] and PNC assembly inh inconclusive.
Screening O=C(N/N=C/c1c(O)ccc2ccccc12)c1[nH]ncc1Br returned ALOX12 inhib -10%, HTT aggregate 1.1µM*, NPSR antag -5%, HTT cytoprotect -83%[10 µM] and PNC assembly inh inconclusive.
CN1CC=C2C(C#N)=C(N)C(C#N)(C#N)C(Cc3ccccc3)C2C1 (stereo not drawn) was read as ALOX12 inhib -9%, HTT aggregate -3%, NPSR antag -3%[46.1 µM], IMPase cell inh 0, HTT cytoprotect -3%[10 µM] and PNC assembly inh -119*.
For O=C(CN1CCNCC1)NC1CCCCC1 the results were HTT aggregate -8% and HTT cytoprotect -11%.
Screening COc1ccc(/C=C/c2cc(OC)c(OC)cc2CC[N+](C)(C)C)cc1 returned HTT cytoprotect -39%.
CC(C)N=C(N)/N=C(\N)Nc1ccc(Cl)cc1 was read as ALOX12 inhib -1%[25.6 µM], HTT aggregate 10%[20.6 µM], IMPase cell inh -3[20.6 µM] and HTT cytoprotect -4%[40.3 µM].
Screening c1cnc(N2CCN(Cc3c[nH]c4ccccc34)CC2)nc1 returned ALOX12 inhib -4%, HTT aggregate 11µM*, NPSR antag 20%[46.1 µM], IMPase cell inh 6, HTT cytoprotect -86% and PNC assembly inh 16.
Screening CN(c1nc2nonc2nc1NC1CC1)C1CCOC1 (stereo not drawn) returned HTT aggregate 22%[9.22 µM], NPSR antag 28% and HTT cytoprotect 20%[10 µM].
`COC(=O)CN(n1cnnc1)S(=O)(=O)c1ccccc1Cl` gave ALOX12 inhib 11%, HTT aggregate 7%, NPSR antag 4%[46.1 µM], IMPase cell inh -7, HTT cytoprotect -14% and PNC assembly inh inconclusive.
For CC1=NOC(=O)/C1=C\c1ccc(-c2cc(Cl)ccc2Cl)o1 the results were ALOX12 inhib -5%, HTT aggregate -1%, NPSR antag 10µM*, IMPase cell inh 1, HTT cytoprotect 6%[10 µM] and PNC assembly inh -16.
Cn1c(SC/C=C/c2ccccc2)nnc1-c1ccco1 was read as ALOX12 inhib 2%, HTT aggregate -1%, NPSR antag -4%[46.1 µM], IMPase cell inh -6, HTT cytoprotect 26%[10 µM] and PNC assembly inh -100*.
Screening O=C(Oc1ccc(OC(=O)c2ccco2)c(S(=O)(=O)c2ccc(Br)cc2)c1)c1ccco1 returned ALOX12 inhib -3%, HTT aggregate 11%, NPSR antag -12%[46.1 µM], IMPase cell inh 7, HTT cytoprotect -14% and PNC assembly inh -100*.
For COc1ccc(CN=C2NC(=O)CC(C(=O)Nc3cc(C)cc(C)c3)S2)cc1 (stereo not drawn) the results were ALOX12 inhib -4%, HTT aggregate inconclusive, NPSR antag 20% and PNC assembly inh -84*.
For O=C(NC(=S)N1CCN(c2ccc(Cl)cc2[N+](=O)[O-])CC1)c1ccco1 the results were ALOX12 inhib -23%, HTT aggregate -11%, NPSR antag -9%, HTT cytoprotect 18%[10 µM] and PNC assembly inh -81*.
`COc1ccc(C(=O)O/N=C/c2c(C(F)(F)F)nn(C)c2SCc2ccccc2Cl)cc1` gave ALOX12 inhib 0%, HTT aggregate 10µM*, NPSR antag -17%[46.1 µM], IMPase cell inh 16, HTT cytoprotect -93% and PNC assembly inh inconclusive.
Screening COc1ccc2ccccc2c1/C=C\C(=O)c1ccccc1 returned ALOX12 inhib -4%[11.4 µM] and HTT cytoprotect -6%[10 µM].
For Cc1c(C(=O)Nc2ccncc2)sc2nc(-c3ccccc3)cn12 the results were ALOX12 inhib 0%, HTT aggregate inconclusive, NPSR antag -1%[46.1 µM], IMPase cell inh 5, HTT cytoprotect 12%[10 µM] and PNC assembly inh -26.
COc1ccc(OCc2nc3c4c(-c5ccccc5)c(-c5ccccc5)oc4ncn3n2)cc1 was read as IMPase cell inh -3.
`C=C1C2=CC(=O)OC(c3ccoc3)[C@]2(C)CCC1[C@]1(C)C=CC(=O)C(C)(C)C1CC(=O)OC` (stereo partly drawn) gave ALOX12 inhib -4% and HTT cytoprotect 11%.
